# Source: PubChem (The Scripps Research Institute Molecular Screening Center)
# This excerpt belongs to a sample that is enriched for hits.
# TbREL1 inh – TbREL1 inhibition, primary screen; P86926; AID 1117264; TbREL1 RNA ligation, FRET fluorescence; 0.49% of 89,000 active; inhibition, % at 9.66 µM;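 active = inhibition above the mean inhibition across all screened compounds plus 3 SD, cut at about 11% in these data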
# Target sequence (P86926 whole entry, looked up): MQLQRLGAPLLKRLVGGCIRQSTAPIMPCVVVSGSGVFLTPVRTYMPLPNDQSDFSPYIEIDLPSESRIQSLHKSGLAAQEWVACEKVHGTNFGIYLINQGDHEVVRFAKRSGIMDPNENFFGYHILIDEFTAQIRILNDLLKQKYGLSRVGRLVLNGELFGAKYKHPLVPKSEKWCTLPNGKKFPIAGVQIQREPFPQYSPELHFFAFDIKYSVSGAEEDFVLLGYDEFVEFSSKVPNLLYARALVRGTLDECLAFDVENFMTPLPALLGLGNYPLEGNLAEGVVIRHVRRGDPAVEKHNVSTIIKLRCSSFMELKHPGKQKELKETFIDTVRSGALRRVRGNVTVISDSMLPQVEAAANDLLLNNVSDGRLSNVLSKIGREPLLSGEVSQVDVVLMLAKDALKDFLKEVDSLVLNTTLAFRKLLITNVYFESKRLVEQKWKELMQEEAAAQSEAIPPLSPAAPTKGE
# TbREL1 confirm – TbREL1 inhibition, confirmation; AID 1117282; TbREL1 RNA ligation, FRET fluorescence; shares compounds with TbREL1 inh; inhibition, % at 9.66 µM; 37% of 390 active;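 active = mean inhibition across replicates above a set limit taken from the earlier primary screen, cut at about 11% in these data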
# A number is an active result; . = inactive.
SMILES,TbREL1 inh,others
CCC(C)Nc1nnnc2c1sc1nc3c(cc12)COC(C)(C)C3 (stereo not drawn),.,
CCCNS(=O)(=O)c1ccc(N2CCCC2=O)c([N+](=O)[O-])c1,.,
O=C1C2CCCN2C(c2cccc(Br)c2)N1c1ccc(F)cc1 (stereo not drawn),.,
Cc1ccc(NC(=O)N2CCC(C(=O)NCCC3=CCCCC3)CC2)cc1,.,
COC(=O)c1c(C)[nH]c(C(=O)C(C)OC(=O)c2ccco2)c1C (stereo not drawn),.,
C=CCNCCOCCOc1ccc(Cl)cc1C(C)(C)C,15.6,TbREL1 confirm=18.8
O=c1c([N+](=O)[O-])c(Cl)c2ccccc2n1Cc1ccccc1,17,TbREL1 confirm=.
O=c1/c(=C/c2ccco2)sc2n1CN(c1ccccc1)CN=2,.,
CC(C)c1nnc(SCC(=O)NC2CCCC2)n1C,.,
O=C(Cc1ccccc1)NC1CCCc2c1cnn2-c1ccc(F)cc1F (stereo not drawn),11,TbREL1 confirm=.
Cc1onc(-c2ccccc2)c1-c1n[nH]c(=S)n1-c1ccccc1,26,TbREL1 confirm=.
Cc1ccc(-c2cc(-c3nnc4sc(Cc5cccs5)nn34)[nH]n2)cc1,.,
O=c1cc(CN2CCCc3ccccc32)nc2sccn12,.,
Cc1ccc(S[C@@H](CCN2CC[C@H](C(C)(C)C)CCC2=O)c2ccccc2)cc1,.,
C=CCN=C1NC(c2ccccc2)C(C(=O)OC)=C(C)N1Cc1ccccc1C(F)(F)F (stereo not drawn),.,
CN(CCOC(=O)c1cc2ccccc2o1)C1CN(Cc2cn(Cc3ccccc3Cl)nn2)S(=O)(=O)C1 (stereo not drawn),.,
CCSc1nnc(NC(=O)CSC2=NN3CCCC(=O)N=C3S2)s1,15.3,TbREL1 confirm=.
Cc1c(NC(=O)CN2C(=O)c3ccc([N+](=O)[O-])cc3C2=O)c(=O)n(-c2ccccc2)n1C,.,
NC(=O)[C@H]1CC2(CC(c3cccc(NC(=O)[C@H]4CCC(=O)N4)c3)=NO2)CN1C(=O)c1ccccc1 (stereo partly drawn),20,TbREL1 confirm=26
O=C1CCCCC1Nc1ccc([N+](=O)[O-])cc1 (stereo not drawn),18,TbREL1 confirm=.
Cc1cccc(NC(=O)/C=C/c2cccs2)n1,.,
Cc1cccn2c(=O)nc(SCC(=O)N3CCCCC3)nc12,.,
O=C(Nc1cccc(C(=O)N2CCCCC2)c1)C1CCCC1,.,
COCCCNC(=O)C1CCN(S(=O)(=O)c2ccc3[nH]c(=O)oc3c2)CC1,19,TbREL1 confirm=24
Cc1nnc(SCC(=O)NC2CCCc3c2cnn3-c2ccc(F)cc2F)o1 (stereo not drawn),.,
SMILES,TbREL1 inh,others
NC(=O)[C@@H]1CC2(CC(c3cccc(NC(=O)CC(c4ccccc4)c4ccccc4)c3)=NO2)CN1C(=O)c1ccc(Cl)cc1 (stereo partly drawn),.,
COCCSc1nnc(NC(=O)C2CC(=O)N(c3ccccc3)C2)s1 (stereo not drawn),.,
CCOc1cc(NC(=O)C2CCCO2)c(OCC)cc1NC(=O)C1CC1 (stereo not drawn),.,
CSCCCNC(=O)C1CCN(S(=O)(=O)c2ccc3[nH]c(=O)oc3c2)CC1,.,
O=C(CN1C(=O)c2ccc([N+](=O)[O-])cc2C1=O)NCc1ccco1,12,TbREL1 confirm=.
C=CCN(Cc1ccc(OC)cc1OC)C(C#Cc1ccccc1)c1ccccc1 (stereo not drawn),.,
CCOC(=O)C1CN(S(=O)(=O)c2cccc(C(F)(F)F)c2)c2cc(CC(=O)OC)ccc2O1 (stereo not drawn),.,
CCCc1nc2c(=O)n(C)c(=O)nc-2n(C)n1,61,TbREL1 confirm=86
Cc1nc(NC(=S)NC(=O)COc2ccc(Cl)cc2)ccc1Br,.,
N#CCCn1nc(-c2ccc([N+](=O)[O-])cc2)cc1Nc1ccccc1NC(=O)C(F)(F)F,.,
O=C(O)c1cc(N/N=C/c2ccc(-c3ccc(F)cc3)o2)ccc1Cl,.,
CCn1c2ccccc2c2cc(NC(=O)COC(=O)c3cc(Cl)cc(Cl)c3)ccc21,.,
Nc1cc2c([N+](=O)[O-])cccc2o1,.,
Clc1nssc1=Nc1nncs1,18,TbREL1 confirm=19
Cc1nc(S/C(=C\c2ccc(OCc3ccccc3Cl)cc2)C(=O)O)n[nH]1,.,
CC(O)CNc1ncnc2cc(-c3ccc(F)cc3)sc12 (stereo not drawn),.,
O=C(c1nc2ccc(Cl)cn2c1CN1CCC[C@H]1CO)N1CCCCCCC1,.,
O=C(NC1CCCCC1)c1ccc([N+](=O)[O-])cc1,.,
Oc1ccccc1Cc1c(O)ccc2ccccc12,.,
CCCC1CCC2(CC1)CCC2OC(=O)Nc1cc(C)cc(C)c1 (stereo not drawn),.,
CCOc1ccc(S(=O)(=O)N2CCCCC2)cc1NC(=O)C1COc2ccccc2O1 (stereo not drawn),.,
N#CC1=C(N)n2c(s/c(=C\c3ccco3)c2=O)=C(C#N)C1c1ccco1 (stereo not drawn),27,TbREL1 confirm=.
COC(=O)C1C(=O)/C(=C(/C)N2CCCC2)C(=O)CC1(C)C (stereo not drawn),.,
CCC(=O)Nc1cc(C)c(NC(=O)C23CC4CC(CC(C4)C2)C3)cn1,.,
COc1ccc(CNC(=O)CN(C)Cc2ccc(SC)cc2)cc1,.,
SMILES,TbREL1 inh,others
COc1ccc(C(=O)N2CCn3c2nc2ccccc23)cc1,.,
Nc1cccc(S(=O)(=O)c2cccc(N)c2)c1,.,
O=[N+]([O-])c1cccc(OCCN2CCC(Cc3ccccc3)CC2)c1,.,
O=C(Cc1cccs1)N/N=C/c1ccccn1,.,
Cc1c(Cl)c(-c2n[nH]c(=S)n2-c2ccccc2)nn1C,.,
Cc1ccc(C)c(S(=O)(=O)N2CCN(C(=O)Cc3c(F)cccc3Cl)CC2)c1,.,
COC(=O)C1=C(C)N(Cc2ccccc2)C(=S)N[C@H]1c1cccc(C(F)(F)F)c1,.,
CCCS(=O)(=O)NC(=O)C1(C)CCCN(C(=O)c2ccc(SC(F)(F)F)cc2)C1 (stereo not drawn),.,
CCCCC(C(=O)NC1CCCC1)N(C(=O)c1snc(C(N)=O)c1N)c1ccc(F)cc1 (stereo not drawn),.,
CCOc1ccc(NC(=O)N(O)C2(C#N)CCCCC2)cc1,.,
CC(=O)c1ccc(NC(=O)CN2C(=O)NC3(CCCc4ccccc43)C2=O)cc1 (stereo not drawn),.,
CCCn1c(SCC(=O)NC2CCCCC2C)n[nH]c1=O (stereo not drawn),.,
O=[N+]([O-])c1ccc(S(=O)(=O)NN=CCCc2ccccc2)cc1,.,
COCCN(C(=O)/C=C/c1ccccc1)c1nnc(-c2cccnc2)s1,12.0,TbREL1 confirm=.
CCN(CC)c1ccc(NC(=O)C2CCCN(S(=O)(=O)c3cccnc3)C2)c(C)c1 (stereo not drawn),.,
O=C(N/N=C\c1ccccn1)c1cccc(C(=O)N/N=C\c2ccccn2)n1,.,
CCn1cc(C(=O)N2CCN(c3ccc(F)cc3)CC2)c(=O)c2ccc(C)nc21,.,
CCN(CC)CCSc1nnc(Nc2ccccc2)n1-c1ccccc1,.,
C=CCNc1nc(NCc2cccc(OC)c2)c2sc(-c3ccccc3)cc2n1,.,
COC1=CC(=O)c2nc(Cl)ccc2C1=O,20.1,TbREL1 confirm=29.9
Nc1cccc2cc(S(=O)(=O)O)ccc12,26,TbREL1 confirm=.
CN(CC(=O)N1CCN(c2ccccn2)CC1)S(=O)(=O)c1cccc2nsnc12,.,
COc1cccc(OC)c1OCCCSc1nc(C)cc(=O)[nH]1,.,
CCN1C(=NCc2cc(OC)c(OC)c(OC)c2)N[C@@H](c2cccc(C(F)(F)F)c2)C(C(=O)OC)=C1C,.,
COc1ccc(CCn2c(C)nc3c(c(=O)c4ccccc4n3C)c2=O)cc1,.,
CCCC1CCC2(CC1)CCC2OC(=O)Nc1ccc(C)cc1 (stereo not drawn),.,
C=CCn1c(O)c2ccc(C(=O)N=NC(=O)COc3ccccc3F)cc2c1O,.,
